Assay results as given in PubChem BioAssay AID1347416 (National Center for Advancing Translational Sciences (NCATS), 2020).
About 1,600 (39%) of roughly 4,100 compounds were called active. Roughly 25% stayed inconclusive and do not appear here. Some of the results follow. Unmarked numbers belong to inactive results. The call rests on the fitted dose curve; in most records, active means well fitted inhibition curve with a large enough effect; inconclusive means small, poorly fitted or top-dose-only effect; inactive means no such curve, though single readings can be large or run the other way.

Experiment: qHTS Validation assay for Inhibitors of Plasmodium falciparum Dd2 growth in vitro; further: nearly all actives have a fitted effect of over 70% in size
Details: P. falciparum Dd2 in RBCs, SYBR Green growth, 72 h; series mostly up to 28.7 µM; activity change, negative = inhibition: at the top concentration
Procedure, shortened: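 P. falciparum Dd2-infected red blood cells (2.5% hematocrit, 0.3% parasitemia) grown 72 h at 37 °C under 5% O2 with compounds in a titration, 29 uM to 0.5 nM final. Growth read as SYBR Green-1 fluorescence after ~16 h lysis; artesunate 300 nM as positive control.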
On the % scale 0 is the no-effect control and ±100 the full control effect; potency means the concentration at half of the fitted maximal effect.

Structure (SMILES)	activity change, negative = inhibition	Potency
Cc1ccc(-c2noc(-c3ccc(N4CCCC4)c([N+](=O)[O-])c3)n2)cc1	-4.43%	–
CCCCNc1nc2sc3c(c2c(=O)n1-c1cccc(Cl)c1)CCN(C)C3	–	9.44 µM (active)
Cc1sc2ncnc(NCC3(N4CCOCC4)CCCCC3)c2c1C	-18.8%	–
CCOC(=O)c1c[nH]c2c(C)cc(C)cc2c1=O	–	4.22 µM (active)
O=C1CCC2(CCN1)CCN(S(=O)(=O)c1cccnc1)CC2	0.806%	–
O=C(NCc1ccc(C(F)(F)F)cc1F)[C@H]1CCC[C@@H](O)C1	21.3%	–
CCC(=O)C1=C(c2ccc(OC)c(OC)c2)N(C(=O)CC)n2c(CC)nnc2S1	–	4.73 µM (active)
COc1ccc(C(=O)N2CCCC3(C2)NC(=O)N(Cc2cccc(Cl)c2)C3=O)cc1F (configuration not stated)	-22%	–
Cc1ccc(CNCC(O)(c2ccccc2)c2ccc(Cl)cc2)cc1 (configuration not stated)	–	2.99 µM (active)
Cc1ccc(C(=O)NN2C(=O)C3C4C=CC(C4)[C@@H]3C2=O)cc1 (some centres not stated)	68.1%	–
CC(C)c1ccc(NC(=O)CSc2nc(=O)n(Cc3ccccn3)c3c2CCC3)cc1	-16.5%	–
COc1ccc(C(=O)N[C@@H]2CCC[C@@H]2C(=O)NCCCN(C)C)cn1	21.5%	–
O=C1c2cc(N3CCOCC3)nc(-c3ccccc3)c2CN1Cc1ccccc1	–	21.7 µM (active)
Nc1nc2[nH]cc(CCc3ccc(C(=O)N[C@@H](CCC(=O)O)C(=O)O)cc3)c2c(=O)[nH]1	–	7.5 µM (active)
Cc1cccc(Oc2nc(-c3ccncc3)nc3ccccc23)c1	–	7.5 µM (active)
Cc1cc(C[C@@H]2COC[C@@H]2NC(=O)CCc2ccc(=O)[nH]n2)on1	50.1%	–
Cc1cn2nc(C(=O)NCc3ccccc3F)cc2c(N(C)Cc2ccccc2)n1	-11.1%	–
COc1ccccc1C(=O)N1CCC2(CC1)OC(=O)N(Cc1ccccc1C#N)C2(C)c1ccccc1 (configuration not stated)	–	15 µM (active)
COc1ccc(CCN2CCC(Nc3nc4ccccc4n3Cc3ccc(F)cc3)CC2)cc1	–	2.37 µM (active)
CCC(=O)C1=C(c2ccccc2)N(C(=O)CC)n2c(nnc2-c2ccccc2)S1	–	5.96 µM (active)
COc1ccc(-n2c(/C=C(\C)O)nc(=O)c3c(C)cc(C)nc32)cc1	–	3.35 µM (active)
Cc1nn2c(c1-c1ccccc1Oc1ccccc1)N(Cc1ccccc1O)CCC2	–	4.85 µM (active)
O=c1[nH]c(C2CCCN(Cc3ccccn3)C2)nn1-c1ccc(Cl)cc1 (configuration not stated)	–	2.37 µM (active)
CN(C)S(=O)(=O)c1ccc(N2CCCC2)c(C(=O)NC(c2ccccc2)c2ccccc2)c1	-16.7%	–

Structure (SMILES)	activity change, negative = inhibition	Potency
CN(C)c1nc2c(c(=O)[nH]1)CCN(Cc1ccc(Br)cc1)CC2	–	13.3 µM (active)
CCN(Cc1ccccc1)Cc1c(O)ccc2oc(C)c(C(=O)Nc3ccccc3C)c12	–	4.73 µM (active)
CCc1nnc([C@@H]2CC(F)(F)CN2Cc2cccn2C)o1	-14.9%	–
CCN1CCCC1CNc1ncnc2c1[nH]c1ccc(Cl)cc12 (configuration not stated)	–	2.99 µM (active)
C=CCCC(=O)Nc1nc(C)c(-c2csc(Nc3ccc(Cl)cc3)n2)s1	-14.8%	–
Cc1ccc(Oc2ccc(NC(=O)c3ccco3)cc2)cc1	–	10.6 µM (active)
O=C(Nc1ccc(Nc2ccncc2)cc1)c1ccc(Nc2ccnc3ccc([N+](=O)[O-])cc23)cc1	–	0.75 µM (active)
CC(C)(C)c1ccc(OCCn2ccccc2=O)cc1	-19.2%	–
CC(C)(C)CC(C)(C)c1ccc(O)c(CN2CCN(CCC#N)CC2)c1	–	0.842 µM (active)
COCCCNc1nc2cc(OC)c(OC)cc2c2nc(-c3ccccc3)nn12	–	0.237 µM (active)
CCCSc1ccc([C@H]2N[C@@](Cc3ccccc3)(C(=O)OC)[C@H]3C(=O)N(CC)C(=O)[C@@H]23)cc1	–	5.31 µM (active)
CCCC1c2nccn2CCCN1C(=O)c1cnco1 (configuration not stated)	16.6%	–
COc1cccc(C(NC(C)=O)c2ccc3cccnc3c2O)c1 (configuration not stated)	–	4.22 µM (active)
CC(C)(C)c1ccc(CN(Cc2ccccc2)C(c2ccccn2)c2nnnn2C(C)(C)C)cc1 (configuration not stated)	–	4.73 µM (active)
Cc1cc(C)cc(N=Cc2[nH]c3ccc(Br)c(Cl)c3c2O)c1	–	11.9 µM (active)
COc1ccc(Oc2c(C(F)(F)F)oc3c(CN4CCCC(C)C4)c(O)ccc3c2=O)cc1 (configuration not stated)	–	2.37 µM (active)
Cc1ccc(NC2=C(c3ccc(C(F)(F)F)cc3)C(=O)c3ccccc32)cc1C	–	2.11 µM (active)
COc1ccc2nc(C[C@@H]3C[C@@H](C(C)C)[C@H](CNCc4ccccn4)C=C3C)[nH]c2c1	–	0.769 µM (active)
COc1ccc(CN2CCC3(CC2)CC(O)CCO3)c(OC)c1 (configuration not stated)	-4%	–
O=C(C1CCCCC1)N1CCN(C2CCN(Cc3cccnc3)C2=O)CC1 (configuration not stated)	-19.1%	–
CCN1CCN(c2nc3c(s2)CN(C(=O)Cc2cccnc2)CC3)CC1	29.4%	–
O=[S+]1([O-])NCC2(CCCN(Cc3ccc(OC(F)(F)F)cc3)C2)Nc2ccccc21 (configuration not stated)	-25.2%	–
Cc1nc2cc(F)ccc2n1C1CCN(C(=O)c2c(F)cccc2F)CC1	–	5.96 µM (active)
